Of roughly 7,900 targets only a part is listed; those with a hit were picked by preference. About 0.6% of all pairs of compound and target were hits. A number with no mark means an inactive call.
These targets were tested with CC1=C(C=C(C=C1)NC(=O)C2=CC(=CC=C2)C(C)(C)C#N)NC3=CC4=C(C=C3)N=CN(C4=O)C (assay: log2 fold change, soluble protein after heating vs DMSO (PISA); higher = thermal stabilisation; K562 cells, 10 uM, 30 min; active = over 0.2 and 3.5 SD of the protein, either way, in both replicates (recomputed)).
Outline: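 Soluble protein was quantified by TMTpro 16plex LC-MS/MS after channel sums were equalised. It was obtained as the supernatant after 21,000xg for 90 min from pooled aliquots of K562 cells (2×10^6 cells/mL, 10 μM compound, 30 min) heated for 3 min across 48°C-58°C and extracted in PBS with 0.5% NP-40 at 4°C. Thermal stability values are relative to control samples and come from duplicates. They are given as log2 fold changes.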

UniProt Q12968, sequence (Q12968 whole entry, looked up): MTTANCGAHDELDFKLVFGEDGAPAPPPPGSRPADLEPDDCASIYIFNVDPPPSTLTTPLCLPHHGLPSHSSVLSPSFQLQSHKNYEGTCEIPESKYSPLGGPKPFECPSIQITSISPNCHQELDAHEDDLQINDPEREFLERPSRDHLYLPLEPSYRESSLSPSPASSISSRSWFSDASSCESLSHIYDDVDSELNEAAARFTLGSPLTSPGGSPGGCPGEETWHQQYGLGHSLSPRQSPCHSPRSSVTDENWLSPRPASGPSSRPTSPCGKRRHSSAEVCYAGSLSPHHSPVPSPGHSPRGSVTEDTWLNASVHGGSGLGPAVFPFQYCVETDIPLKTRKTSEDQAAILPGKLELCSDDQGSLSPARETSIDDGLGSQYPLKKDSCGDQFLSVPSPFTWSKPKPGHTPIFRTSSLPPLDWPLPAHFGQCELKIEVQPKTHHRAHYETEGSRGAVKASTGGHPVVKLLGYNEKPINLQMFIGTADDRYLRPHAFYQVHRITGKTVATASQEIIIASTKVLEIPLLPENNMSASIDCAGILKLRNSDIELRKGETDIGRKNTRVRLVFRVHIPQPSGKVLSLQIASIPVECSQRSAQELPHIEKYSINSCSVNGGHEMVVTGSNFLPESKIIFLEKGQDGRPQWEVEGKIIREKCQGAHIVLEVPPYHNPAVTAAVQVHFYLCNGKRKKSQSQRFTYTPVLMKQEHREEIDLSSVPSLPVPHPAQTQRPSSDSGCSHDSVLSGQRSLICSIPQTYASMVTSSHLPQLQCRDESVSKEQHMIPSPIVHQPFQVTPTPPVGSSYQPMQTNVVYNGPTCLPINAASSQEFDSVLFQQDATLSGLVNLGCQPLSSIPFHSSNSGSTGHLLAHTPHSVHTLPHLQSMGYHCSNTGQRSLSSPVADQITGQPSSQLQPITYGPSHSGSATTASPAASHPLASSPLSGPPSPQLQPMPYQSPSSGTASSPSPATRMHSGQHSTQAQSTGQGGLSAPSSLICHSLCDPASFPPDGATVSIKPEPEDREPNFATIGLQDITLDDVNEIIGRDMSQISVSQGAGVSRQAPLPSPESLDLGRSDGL
UniProt P17568, sequence (P17568 whole entry, looked up): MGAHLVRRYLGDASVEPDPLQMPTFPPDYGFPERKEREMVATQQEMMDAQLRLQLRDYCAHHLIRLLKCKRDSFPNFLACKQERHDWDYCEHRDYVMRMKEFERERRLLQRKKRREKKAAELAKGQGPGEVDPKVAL
UniProt Q8NBF2, sequence (Q8NBF2 whole entry, looked up): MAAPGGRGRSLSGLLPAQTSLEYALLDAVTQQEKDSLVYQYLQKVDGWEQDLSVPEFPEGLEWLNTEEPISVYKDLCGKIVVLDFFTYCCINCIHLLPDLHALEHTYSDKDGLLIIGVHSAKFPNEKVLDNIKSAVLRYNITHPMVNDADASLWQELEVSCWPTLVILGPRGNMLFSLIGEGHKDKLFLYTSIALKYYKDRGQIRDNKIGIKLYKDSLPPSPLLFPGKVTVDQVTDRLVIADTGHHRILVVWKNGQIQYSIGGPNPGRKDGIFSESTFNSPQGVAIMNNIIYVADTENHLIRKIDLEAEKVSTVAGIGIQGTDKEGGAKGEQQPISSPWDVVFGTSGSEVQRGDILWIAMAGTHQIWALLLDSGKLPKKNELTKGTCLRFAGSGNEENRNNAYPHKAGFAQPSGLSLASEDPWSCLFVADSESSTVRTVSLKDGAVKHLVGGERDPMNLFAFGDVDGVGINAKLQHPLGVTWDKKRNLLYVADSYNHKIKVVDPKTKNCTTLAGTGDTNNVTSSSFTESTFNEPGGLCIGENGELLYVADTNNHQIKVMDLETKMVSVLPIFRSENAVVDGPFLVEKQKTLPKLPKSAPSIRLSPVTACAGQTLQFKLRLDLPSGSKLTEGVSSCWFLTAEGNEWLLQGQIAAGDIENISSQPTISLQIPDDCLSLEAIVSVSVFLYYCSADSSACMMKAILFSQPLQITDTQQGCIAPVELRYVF
UniProt P56556, sequence (P56556 whole entry, looked up): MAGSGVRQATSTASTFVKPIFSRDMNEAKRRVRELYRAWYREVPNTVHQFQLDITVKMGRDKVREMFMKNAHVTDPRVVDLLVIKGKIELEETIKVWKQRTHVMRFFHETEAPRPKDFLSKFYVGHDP
UniProt Q16795, sequence (Q16795 whole entry, looked up): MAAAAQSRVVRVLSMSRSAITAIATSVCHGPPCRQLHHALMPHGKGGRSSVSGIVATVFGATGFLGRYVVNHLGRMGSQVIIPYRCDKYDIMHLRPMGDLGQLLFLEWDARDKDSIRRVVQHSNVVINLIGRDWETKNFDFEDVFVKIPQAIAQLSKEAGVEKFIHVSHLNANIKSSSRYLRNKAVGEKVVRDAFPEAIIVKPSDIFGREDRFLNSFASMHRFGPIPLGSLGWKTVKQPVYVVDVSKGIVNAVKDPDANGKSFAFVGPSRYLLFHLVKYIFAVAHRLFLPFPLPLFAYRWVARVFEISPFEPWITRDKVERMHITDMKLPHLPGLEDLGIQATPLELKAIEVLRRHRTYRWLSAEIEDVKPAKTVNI
UniProt O00567, sequence (O00567 whole entry, looked up): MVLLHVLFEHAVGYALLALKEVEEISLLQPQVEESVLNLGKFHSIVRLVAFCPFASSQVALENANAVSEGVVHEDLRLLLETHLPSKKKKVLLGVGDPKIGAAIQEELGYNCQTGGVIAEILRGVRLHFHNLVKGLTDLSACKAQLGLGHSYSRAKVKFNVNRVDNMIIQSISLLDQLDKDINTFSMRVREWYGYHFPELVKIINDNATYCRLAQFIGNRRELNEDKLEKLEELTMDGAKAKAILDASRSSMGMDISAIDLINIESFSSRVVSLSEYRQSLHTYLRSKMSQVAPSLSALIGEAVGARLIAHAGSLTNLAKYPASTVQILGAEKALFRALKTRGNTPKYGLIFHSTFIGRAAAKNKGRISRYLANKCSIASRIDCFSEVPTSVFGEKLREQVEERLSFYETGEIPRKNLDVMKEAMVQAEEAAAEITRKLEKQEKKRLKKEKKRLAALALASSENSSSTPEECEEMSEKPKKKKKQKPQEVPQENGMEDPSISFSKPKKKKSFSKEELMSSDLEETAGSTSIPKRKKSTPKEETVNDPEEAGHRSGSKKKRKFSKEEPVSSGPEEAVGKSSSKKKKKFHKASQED
UniProt Q9H3P2, sequence (Q9H3P2 whole entry, looked up): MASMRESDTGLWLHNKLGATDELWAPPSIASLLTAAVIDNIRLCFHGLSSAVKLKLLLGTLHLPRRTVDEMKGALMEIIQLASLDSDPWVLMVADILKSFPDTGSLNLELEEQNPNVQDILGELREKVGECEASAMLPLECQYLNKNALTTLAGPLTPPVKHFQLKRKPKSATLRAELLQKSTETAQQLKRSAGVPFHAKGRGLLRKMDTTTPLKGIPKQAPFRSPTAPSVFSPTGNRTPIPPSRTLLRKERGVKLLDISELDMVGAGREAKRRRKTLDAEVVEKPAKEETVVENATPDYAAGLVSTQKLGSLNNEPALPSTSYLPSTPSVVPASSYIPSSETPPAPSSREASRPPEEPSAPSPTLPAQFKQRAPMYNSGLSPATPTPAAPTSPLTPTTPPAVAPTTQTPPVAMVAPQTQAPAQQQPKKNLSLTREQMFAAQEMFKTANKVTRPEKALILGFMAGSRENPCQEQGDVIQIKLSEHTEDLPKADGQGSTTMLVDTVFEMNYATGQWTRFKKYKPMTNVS
UniProt O15118, sequence (O15118 whole entry, looked up): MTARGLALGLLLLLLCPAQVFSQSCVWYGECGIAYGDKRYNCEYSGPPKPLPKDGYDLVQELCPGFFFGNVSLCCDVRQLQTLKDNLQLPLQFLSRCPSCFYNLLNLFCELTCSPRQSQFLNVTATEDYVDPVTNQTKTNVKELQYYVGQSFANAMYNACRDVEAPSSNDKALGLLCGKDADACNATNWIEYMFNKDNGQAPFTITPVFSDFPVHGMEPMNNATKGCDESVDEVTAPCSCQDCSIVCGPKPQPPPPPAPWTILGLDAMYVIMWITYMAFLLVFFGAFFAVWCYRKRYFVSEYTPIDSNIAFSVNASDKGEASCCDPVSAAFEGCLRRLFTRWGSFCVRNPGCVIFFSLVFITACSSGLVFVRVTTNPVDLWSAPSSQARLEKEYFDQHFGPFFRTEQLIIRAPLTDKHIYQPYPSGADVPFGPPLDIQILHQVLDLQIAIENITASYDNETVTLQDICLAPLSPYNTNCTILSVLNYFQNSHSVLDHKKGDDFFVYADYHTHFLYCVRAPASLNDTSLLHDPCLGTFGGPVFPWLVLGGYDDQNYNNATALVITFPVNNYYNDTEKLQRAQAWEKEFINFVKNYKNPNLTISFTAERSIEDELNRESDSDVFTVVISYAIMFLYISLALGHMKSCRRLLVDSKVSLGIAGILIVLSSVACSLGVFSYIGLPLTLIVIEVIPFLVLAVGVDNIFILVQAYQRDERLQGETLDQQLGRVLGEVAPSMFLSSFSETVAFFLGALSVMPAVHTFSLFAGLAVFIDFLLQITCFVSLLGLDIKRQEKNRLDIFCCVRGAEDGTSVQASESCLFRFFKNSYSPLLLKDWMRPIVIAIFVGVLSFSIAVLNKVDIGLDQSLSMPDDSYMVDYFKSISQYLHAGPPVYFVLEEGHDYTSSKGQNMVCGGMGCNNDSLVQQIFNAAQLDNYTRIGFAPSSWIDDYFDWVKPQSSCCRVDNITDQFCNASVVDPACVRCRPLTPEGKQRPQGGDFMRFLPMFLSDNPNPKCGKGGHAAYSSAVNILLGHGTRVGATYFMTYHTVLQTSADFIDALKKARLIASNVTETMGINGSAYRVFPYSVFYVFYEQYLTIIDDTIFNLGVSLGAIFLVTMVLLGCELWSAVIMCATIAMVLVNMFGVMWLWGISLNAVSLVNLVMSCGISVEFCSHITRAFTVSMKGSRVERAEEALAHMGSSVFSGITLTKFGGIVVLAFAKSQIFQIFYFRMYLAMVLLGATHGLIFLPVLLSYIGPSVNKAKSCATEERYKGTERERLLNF

Target | log2 fold change
NDUFA6 (UniProt P56556) | 0.029
MORF4L2 (UniProt Q15014) | -0.004
NOL7 (UniProt Q9UMY1) | -0.06
NELFA (UniProt Q9H3P2) | -0.02
NHLRC2 (UniProt Q8NBF2) | -0.06
MRPS25 (UniProt P82663) | 0.033
MINK1 (UniProt Q8N4C8) | -0.04
OSBPL8 (UniProt Q9BZF1) | 0.209
NDUFA9 (UniProt Q16795) | 0.023
NTMT1 (UniProt Q9BV86) | 0.05
NFATC3 (UniProt Q12968) | 0.067
NAA11 (UniProt Q9BSU3) | -0.375
NUDT1 (UniProt P36639) | -0.016
MRPS18B (UniProt Q9Y676) | -0.036
NOP56 (UniProt O00567) | -0.024
MRPS15 (UniProt P82914) | 0.04
MXRA7 (UniProt P84157) | -0.181
NPC1 (UniProt O15118) | -0.018
NUCKS1 (UniProt Q9H1E3) | -0.036
NCAPG (UniProt Q9BPX3) | 0.086
NDUFB7 (UniProt P17568) | 0.037
NACC1 (UniProt Q96RE7) | -0.043
NDUFS8 (UniProt O00217) | 0.02
NCL (UniProt P19338) | -0.017

Reference: the supplement of paper PMC10849652
